Chronic BCR inh = qHTS Assay to Find Inhibitors of Chronic Active B-Cell Receptor Signaling; ABC-DLBCL IkBa-CBG/CBR reporter, luminescence ratio, 4 h; Potency, µM (top dose mostly 46.1 µM), inactives show at the top dose activity change, negative = inhibition, hits mostly inhibitors; hit rate 0.05% among 340,000; active = well fitted inhibition curve with a large enough effect in the signal ratio, with a control signal flat, not every such curve was filed as active; inconclusive = small, poorly fitted or top-dose-only effect, or effect the other way, or a change in a side signal; the % refers to the signal ratio;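 also: potency is read from the fitted curve at half-maximal effect; plate controls were basal doxycycline-induced cells for no effect and cells given 10 µM MG132 for full effect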
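TMD8 ABC-DLBCL cells carrying doxycycline-inducible green luciferase fused to IkappaBalpha plus unfused red luciferase were exposed to compounds (up to 46 uM) for 4 hrs at 37C. Activity came from the overlap-corrected green/red luminescence ratio.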
DT40 TDP1 CPT = qHTS for Inhibitors of human tyrosyl-DNA phosphodiesterase 1 (TDP1): qHTS in cells in presence of CPT; chicken DT40 Tdp1-/-;hTDP1 cells + 20 nM CPT, ATP luminescence, 48 h; Potency, µM (highest dose often 46.2 µM), inactives show top-dose activity change, negative = growth inhibition, hits mostly inhibitors; hit rate 12% among 420,000; also: potency is read from the fitted curve at half-maximal effect; % is scaled to controls: 0 for no effect and ±100 for the full control effect; nearly all actives have a fitted effect of over 55% in size
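Cell growth measured by CellTiter-Glo luminescence after a minimum 48 h, 37 C compound exposure with 20 nM CPT in Tdp1-knockout DT40 cells stably expressing hTDP1, seeded 400/well; qHTS titration format.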
IL1B secr inh = qHTS for Inhibitors of Inflammasome Signaling: IL-1-beta AlphaLISA Primary Screen; AID 743279, 2014; THP-1 LPS/ATP IL-1B secretion, AlphaLISA, 16 h; hits give low values; activity change, % at 57.5 µM; hit rate 4.7% among 360,000; in the data active = activity change below about -50%; inconclusive = mostly about -30% to -49%; also: % is scaled to controls: 0 for no effect and ±100 for the full control effect
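Secreted IL-1B measured by AlphaLISA bead assay after 16 h compound exposure of THP-1 cells; compounds (final up to 57.5 uM) added 1 h before LPS (250 ng/mL) and ATP (1.25 mM) stimulation; lower signal means less secretion.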
SW480 rerep = A quantitative high throughput screen for small molecules that induce DNA re-replication in SW480 colon adenocarcinoma cells; hit rate 1.8% among 340,000; SW480 DNA re-replication, Hoechst DNA content imaging, 48 h; Potency, µM (titrated, usually from 46.1 µM), for inactives: at the top dose re-replication activation, actives largely listed as activators; also: potency is read from the fitted curve at half-maximal effect; % of control where 0% means no effect; nearly all actives have a fitted effect of over 55% in size
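Image-based DNA-content assay: after two days of treatment, nuclei were labelled with the DNA dye Hoechst and imaged, and hits were compounds raising the count of nuclei showing high fluorescence intensity.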
DT40 TDP1 no CPT = qHTS for Inhibitors of human tyrosyl-DNA phosphodiesterase 1 (TDP1): qHTS in cells in absence of CPT. DT40 Tdp1-/- hTDP1 cells, no CPT, ATP luminescence, 48 h. Potency, µM (doses to about 46.2 µM), for the others: top-dose activity change, negative = growth inhibition, usual class: inhibitors. hit rate 15% among 420,000. AID 686978, 2013; also: potency is read from the fitted curve at half-maximal effect; % is scaled to controls: 0 for no effect and ±100 for the full control effect; nearly all actives have a fitted effect of over 55% in size
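Growth of hTDP1-complemented DT40 Tdp1-knockout cells is measured by ATP luminescence after at least 48 hr compound exposure at 37 °C, with DMSO substituting for the 20 nM CPT used in the parallel screen.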
MCF10A rerep = A quantitative high throughput screen for small molecules that induce DNA re-replication in MCF 10a normal breast cells. Potency, µM (doses to about 46.1 µM), without a hit: top-dose activity, positive = re-replication, hits mostly activators. MCF 10A DNA re-replication, Hoechst nuclear intensity, 48 h. hit rate 2.9% among 350,000. AID 624296, 2012; also: potency is read from the fitted curve at half-maximal effect; % of control where 0% means no effect; nearly all actives have a fitted effect of over 50% in size
Starred values were filed as active, the others as inactive; ? = inconclusive; · = not tested or not shown; [ ] = remark or other dose. Hits are enriched below; roughly 19% of the tested compounds scored in any of these assays. Unless noted, calls follow the shape of the dose curve; as a rule, active = well fitted curve in the direction sought with a large enough effect; inconclusive = small, poorly fitted or top-dose-only effect, or another doubt; inactive = no such curve, though single readings can be large; an effect the other way counts as inactive or inconclusive.

SMILES | Chronic BCR inh | DT40 TDP1 CPT | IL1B secr inh | SW480 rerep | DT40 TDP1 no CPT | MCF10A rerep
Cc1cccc(N2CCN(C(=O)c3c(C)nn(Cc4ccccc4Cl)c3C)CC2)c1C | ? | 9.2µM* | ? | ? | 10µM* | 15µM*
Cc1cccc(C)c1-n1nnnc1C(c1ccnc2ccccc12)N(Cc1ccccc1)Cc1ccccc1 (stereo not given) | · | ? | -19 | · | ? | ·
O=C(CCC(=O)N1Cc2ccccc2Oc2ncccc21)NCc1ccccc1Cl | · | -26% | · | · | ? | ·
Cc1ccc2[nH]c3c(=O)n(N)c(C)nc3c2c1 | -1% | 12% | -2 | 6.5µM* | -12% | 31%
COc1ccc(NC(=O)CC2C(=O)N(C)C(=S)N2CCc2ccccc2)cc1 (stereo not given) | -3% | ? | -23 | ? | ? | ?
COC(=O)N1CCC2CC1c1c(Cl)cccc12 (stereo not given) | · | -1% | 44 | · | -12% | ·
COc1cccc(Nc2nc(N)nc(-c3oc4ccccc4c3C)n2)c1 | ? | 6.5µM* | -71* | 13µM* | 8.2µM* | 7.3µM*
COc1ccc(/C=C2\CCC/C(=C\c3ccc(OC)c(OC)c3OC)C2=O)c(OC)c1OC | -14% | ? | 0 | 1% | 16µM* | 13%
CCOc1ccc(CCNC(=O)Cn2ncn3c(cc4ccccc43)c2=O)cc1OCC | · | -10% | · | · | -26% | ·
Cc1ccc(NS(=O)(=O)c2ccc3c(c2)NC(=O)CCS3)c(C)c1 | 2% | 23µM* | -6 | -1% | ? | 0%
CCCCc1ncc(CN2CCC(n3nccc3NC(=O)c3ccccc3OC)CC2)[nH]1 | 0% | ? | 0 | -11% | 15µM* | 13%
CC1C(=O)N(Cc2cn(CC3CCCCC3)nn2)CCS(=O)(=O)N1Cc1ccc(-c2ccncc2)cc1 (stereo not given) | · | -30% | ? | · | -1% | ·
CC(=O)N1CCc2cc(CNS(=O)(=O)c3ccc(Cl)s3)ccc21 | · | ? | · | · | 15µM* | ·
Cc1ccc(/C=C/C(=O)Nn2cnnc2)cc1 | ? | ? | -115* | ? | 15µM* | ?
Cc1cc(N2CCC(C(=O)N3CCN(c4cccc(C)c4C)CC3)CC2)n2ncnc2n1 | -1% | ? | -25 | 4% | 21µM* | ?
CCOc1cc(CNCCc2ccc(S(N)(=O)=O)cc2)ccc1OCC(=O)NC(C)(C)C | · | ? | -7 | 2% | ? | 7%
Cc1nn(-c2ccccc2)c2[nH]c(=O)c(CNc3ccc(N4CCOCC4)cc3)cc12 | ? | 18µM* | -8 | 1% | 18µM* | 23%
Cc1ccn2c(=O)nc(SCC(=O)NCCc3ccccc3)nc2c1 | ? | -2% | 3 | -51% | -8% | -2%
Cc1cc(C)c([N+](=O)[O-])cc1NC(=O)CCSc1ccccc1Cl | 1% | ? | 8 | -8% | 15µM* | 4%
Cc1oc2c(C)c3oc(=O)c(CCC(=O)NCCCN4CCCC4=O)c(C)c3cc2c1C | 1% | -26% | ? | -36% | ? | 9%
CCN(CC(=O)Nc1c(F)cccc1F)C(=O)c1ccc(OCc2c(C)noc2C)cc1 | 1% | -6% | 17 | 0% | 12% | 2%
Cn1cc(-c2cc3n(n2)CCC(=O)N3CCCC(=O)NCc2ccc(F)cc2)c2ccccc21 | · | 16µM* | · | · | ? | ·
CNC(=O)c1ccc(CSc2nc3cccnc3n2Cc2cccc(F)c2)cc1 | · | 3.7µM* | · | · | 18µM* | ·
COc1ccc(N(C(=O)c2snc(C(N)=O)c2N)C(C(=O)NC2CCCC2)c2cc(OC)ccc2OC)c(OC)c1 (stereo not given) | -3% | 23µM* | -25 | ? | 29µM* | 29%
CCN(CC)S(=O)(=O)c1ccc(C(=O)NCCSc2c(-c3ccc(C)cc3)[nH]c3ccccc23)cc1 | · | 5.8µM* | · | · | 8.2µM* | ·
SMILES | Chronic BCR inh | DT40 TDP1 CPT | IL1B secr inh | SW480 rerep | DT40 TDP1 no CPT | MCF10A rerep
COc1ccc(C(=O)NCC(c2cccnc2)N2CCN(c3ccccc3)CC2)cc1OC (stereo not given) | 0% | ? | 21 | 2% | -21% | 9%
O=C(Nc1ccc(N2CCN(C(=O)c3ccco3)CC2)c(Cl)c1)c1cccs1 | ? | 21µM* | -63* | 3% | 21µM* | ?
OCCNCC12CC3CC(CC(C3)C1)C2 | 1% | -5% | 10 | 5% | -3% | 11%
Cc1ccc(-c2nnn(CC(=O)N3CCCc4ccccc43)n2)cc1 | -1% | ? | 1 | 3% | -21% | 3%
COc1ccccc1-c1ccnc(-n2ncc(C(=O)N(C)CCc3ccccn3)c2C)n1 | · | 8%[9.04 µM] | · | · | 8% | ·
CCCCCCCCN1C(=O)[C@H](CC(=O)N2CCN(C(=O)OCC)CC2)C[C@@]2(C(=O)OC)CC(C)(C)CC=C12 | · | 13µM* | -28 | · | 13µM* | ·
CN(C)Cc1ccccc1-c1cncnc1Nc1ccccc1 | · | ? | · | · | -10% | ·

Assay outcomes (PubChem BioAssay)
